Measured values: the supplement of paper PMC11732987, “Enantioselective OTUD7B fragment discovery through chemoproteomics screening and high-throughput optimisation” (Communications Chemistry, 2025)
Unmarked numbers belong to inactive results.

Legend:
Test in all cases: log2 ratio of Biotin-Ahx-Ub-VS probe labelling (fragment/DMSO); higher = less target engagement (more negative = stronger competition), active = hit call of the paper (q ≤ 0.05, log2 ratio ≤ -1)
Conditions in all cases: compound concentration: 200 uM; treatment time: 3 h
UniProt O00507 = target: UniProt O00507
Chain of UniProt O00507 (O00507 whole entry, the tested form may be a part): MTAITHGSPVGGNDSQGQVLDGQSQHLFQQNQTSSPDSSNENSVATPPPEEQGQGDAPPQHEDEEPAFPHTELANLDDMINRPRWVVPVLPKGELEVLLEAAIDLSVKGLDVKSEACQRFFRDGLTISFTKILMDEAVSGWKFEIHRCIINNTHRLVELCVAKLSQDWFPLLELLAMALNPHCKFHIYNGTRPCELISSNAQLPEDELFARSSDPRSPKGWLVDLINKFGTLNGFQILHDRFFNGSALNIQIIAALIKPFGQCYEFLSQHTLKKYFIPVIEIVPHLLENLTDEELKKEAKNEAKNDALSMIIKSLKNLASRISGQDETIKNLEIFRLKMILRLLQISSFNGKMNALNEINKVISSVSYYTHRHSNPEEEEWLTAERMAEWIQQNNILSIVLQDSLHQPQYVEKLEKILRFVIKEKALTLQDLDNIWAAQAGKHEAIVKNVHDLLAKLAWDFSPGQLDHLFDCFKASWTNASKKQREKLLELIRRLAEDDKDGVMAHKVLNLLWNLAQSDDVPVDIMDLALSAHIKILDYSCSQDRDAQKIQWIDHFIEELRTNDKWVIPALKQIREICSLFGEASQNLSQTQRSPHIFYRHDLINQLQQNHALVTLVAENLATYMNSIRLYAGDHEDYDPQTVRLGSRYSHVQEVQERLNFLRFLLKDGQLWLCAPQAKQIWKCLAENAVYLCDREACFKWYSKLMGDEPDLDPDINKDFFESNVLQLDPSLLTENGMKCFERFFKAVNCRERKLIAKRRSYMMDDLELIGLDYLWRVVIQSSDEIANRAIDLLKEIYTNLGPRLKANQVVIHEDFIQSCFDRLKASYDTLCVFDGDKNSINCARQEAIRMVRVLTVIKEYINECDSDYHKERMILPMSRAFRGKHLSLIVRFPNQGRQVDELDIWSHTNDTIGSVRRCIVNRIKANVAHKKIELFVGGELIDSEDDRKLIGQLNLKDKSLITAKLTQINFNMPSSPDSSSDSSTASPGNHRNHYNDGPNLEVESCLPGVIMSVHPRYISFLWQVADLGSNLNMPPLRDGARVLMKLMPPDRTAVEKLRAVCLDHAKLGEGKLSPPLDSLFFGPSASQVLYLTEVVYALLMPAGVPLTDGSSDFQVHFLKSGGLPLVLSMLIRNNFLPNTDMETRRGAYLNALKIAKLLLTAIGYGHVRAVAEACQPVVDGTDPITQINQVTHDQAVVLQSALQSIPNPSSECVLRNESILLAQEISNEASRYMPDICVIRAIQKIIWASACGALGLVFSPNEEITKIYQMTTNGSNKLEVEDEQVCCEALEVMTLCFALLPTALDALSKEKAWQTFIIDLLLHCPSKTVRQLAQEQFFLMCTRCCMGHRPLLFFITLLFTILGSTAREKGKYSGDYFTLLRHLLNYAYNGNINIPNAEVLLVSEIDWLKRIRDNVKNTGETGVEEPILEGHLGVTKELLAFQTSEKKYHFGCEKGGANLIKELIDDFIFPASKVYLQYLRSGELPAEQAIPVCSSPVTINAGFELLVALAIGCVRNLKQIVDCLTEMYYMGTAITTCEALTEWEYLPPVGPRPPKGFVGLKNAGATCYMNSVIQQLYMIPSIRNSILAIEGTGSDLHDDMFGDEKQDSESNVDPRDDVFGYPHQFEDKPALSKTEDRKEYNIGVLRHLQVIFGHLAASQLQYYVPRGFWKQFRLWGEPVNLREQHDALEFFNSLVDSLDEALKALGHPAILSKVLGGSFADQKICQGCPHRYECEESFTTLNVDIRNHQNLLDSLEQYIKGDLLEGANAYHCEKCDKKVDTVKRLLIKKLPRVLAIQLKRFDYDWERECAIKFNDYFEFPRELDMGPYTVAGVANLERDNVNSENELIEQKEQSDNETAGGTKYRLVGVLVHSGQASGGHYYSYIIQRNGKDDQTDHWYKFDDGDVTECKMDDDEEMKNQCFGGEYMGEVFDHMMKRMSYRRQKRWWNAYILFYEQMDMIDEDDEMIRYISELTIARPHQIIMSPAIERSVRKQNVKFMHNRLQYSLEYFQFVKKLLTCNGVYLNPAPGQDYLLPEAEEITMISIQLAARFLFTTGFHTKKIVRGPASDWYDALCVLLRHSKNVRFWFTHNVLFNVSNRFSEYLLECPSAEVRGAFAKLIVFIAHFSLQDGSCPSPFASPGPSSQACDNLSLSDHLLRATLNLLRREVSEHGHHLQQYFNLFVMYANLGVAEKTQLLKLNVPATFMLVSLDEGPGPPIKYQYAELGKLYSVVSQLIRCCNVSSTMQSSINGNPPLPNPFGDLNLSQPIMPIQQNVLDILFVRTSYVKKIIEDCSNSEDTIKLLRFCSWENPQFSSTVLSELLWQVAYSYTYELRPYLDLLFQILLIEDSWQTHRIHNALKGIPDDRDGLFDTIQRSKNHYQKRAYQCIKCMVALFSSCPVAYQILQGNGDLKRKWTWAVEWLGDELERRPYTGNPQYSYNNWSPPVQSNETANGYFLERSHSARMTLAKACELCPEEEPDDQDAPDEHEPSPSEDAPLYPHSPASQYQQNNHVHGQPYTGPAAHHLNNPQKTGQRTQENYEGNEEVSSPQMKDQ
How it was run: (§1)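 Labelled DUBs were enriched with NeutrAvidin, digested with LysC and trypsin, and run by diaPASEF LC-MS/MS. The labelling used Biotin-Ahx-Ub-VS at 0.5 µM final for 1 h on HEK293T lysate (495 µg per sample) previously treated in triplicate with fragment at 200 µM or vehicle for 3 h. Values are average log2 fragment/vehicle ratios by unpaired t-test on global-median-normalised Spectronaut quantities of proteins with ≥2 unique peptides.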

UniProt P51784 = target: UniProt P51784
Chain of UniProt P51784 (P51784 whole entry): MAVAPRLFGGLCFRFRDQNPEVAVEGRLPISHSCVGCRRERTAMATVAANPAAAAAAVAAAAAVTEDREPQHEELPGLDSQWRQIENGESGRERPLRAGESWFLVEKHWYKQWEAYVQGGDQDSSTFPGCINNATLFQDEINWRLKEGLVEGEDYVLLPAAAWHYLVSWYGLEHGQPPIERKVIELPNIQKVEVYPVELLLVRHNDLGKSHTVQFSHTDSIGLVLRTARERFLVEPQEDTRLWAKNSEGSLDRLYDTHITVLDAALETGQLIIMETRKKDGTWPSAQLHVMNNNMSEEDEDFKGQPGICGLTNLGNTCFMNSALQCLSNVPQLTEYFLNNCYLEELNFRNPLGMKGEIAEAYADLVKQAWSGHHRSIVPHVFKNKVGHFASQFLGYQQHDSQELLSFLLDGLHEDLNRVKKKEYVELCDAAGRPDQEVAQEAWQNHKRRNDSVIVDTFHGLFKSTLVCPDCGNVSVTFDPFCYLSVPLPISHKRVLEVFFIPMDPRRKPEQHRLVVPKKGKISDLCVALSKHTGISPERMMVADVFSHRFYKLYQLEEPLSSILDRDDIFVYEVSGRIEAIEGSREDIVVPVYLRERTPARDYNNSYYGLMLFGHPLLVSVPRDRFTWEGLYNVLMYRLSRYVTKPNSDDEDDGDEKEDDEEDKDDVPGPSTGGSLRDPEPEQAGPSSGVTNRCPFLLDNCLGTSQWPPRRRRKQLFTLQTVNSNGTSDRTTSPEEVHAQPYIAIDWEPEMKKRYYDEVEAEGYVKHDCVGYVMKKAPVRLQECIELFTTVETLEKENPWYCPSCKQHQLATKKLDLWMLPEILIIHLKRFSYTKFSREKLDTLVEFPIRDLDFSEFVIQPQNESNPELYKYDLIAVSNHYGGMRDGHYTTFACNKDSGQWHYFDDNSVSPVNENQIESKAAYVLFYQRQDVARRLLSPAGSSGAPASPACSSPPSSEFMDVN
How it was run: as §1

UniProt Q5T2D3 = target: T1, UniProt Q5T2D3
T1 sequence (whole entry): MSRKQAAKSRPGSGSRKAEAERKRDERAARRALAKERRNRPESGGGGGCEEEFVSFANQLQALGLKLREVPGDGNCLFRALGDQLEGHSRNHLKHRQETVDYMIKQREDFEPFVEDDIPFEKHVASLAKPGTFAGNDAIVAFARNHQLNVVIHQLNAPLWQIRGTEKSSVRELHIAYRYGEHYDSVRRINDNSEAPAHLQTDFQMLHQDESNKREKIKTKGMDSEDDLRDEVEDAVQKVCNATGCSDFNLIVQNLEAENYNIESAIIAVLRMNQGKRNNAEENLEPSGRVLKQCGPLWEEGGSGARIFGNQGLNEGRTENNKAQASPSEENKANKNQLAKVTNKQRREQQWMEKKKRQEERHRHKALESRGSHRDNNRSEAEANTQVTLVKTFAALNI
How it was run: as §1

UniProt Q8TE49 = target: T2, UniProt Q8TE49
T2 sequence (whole entry): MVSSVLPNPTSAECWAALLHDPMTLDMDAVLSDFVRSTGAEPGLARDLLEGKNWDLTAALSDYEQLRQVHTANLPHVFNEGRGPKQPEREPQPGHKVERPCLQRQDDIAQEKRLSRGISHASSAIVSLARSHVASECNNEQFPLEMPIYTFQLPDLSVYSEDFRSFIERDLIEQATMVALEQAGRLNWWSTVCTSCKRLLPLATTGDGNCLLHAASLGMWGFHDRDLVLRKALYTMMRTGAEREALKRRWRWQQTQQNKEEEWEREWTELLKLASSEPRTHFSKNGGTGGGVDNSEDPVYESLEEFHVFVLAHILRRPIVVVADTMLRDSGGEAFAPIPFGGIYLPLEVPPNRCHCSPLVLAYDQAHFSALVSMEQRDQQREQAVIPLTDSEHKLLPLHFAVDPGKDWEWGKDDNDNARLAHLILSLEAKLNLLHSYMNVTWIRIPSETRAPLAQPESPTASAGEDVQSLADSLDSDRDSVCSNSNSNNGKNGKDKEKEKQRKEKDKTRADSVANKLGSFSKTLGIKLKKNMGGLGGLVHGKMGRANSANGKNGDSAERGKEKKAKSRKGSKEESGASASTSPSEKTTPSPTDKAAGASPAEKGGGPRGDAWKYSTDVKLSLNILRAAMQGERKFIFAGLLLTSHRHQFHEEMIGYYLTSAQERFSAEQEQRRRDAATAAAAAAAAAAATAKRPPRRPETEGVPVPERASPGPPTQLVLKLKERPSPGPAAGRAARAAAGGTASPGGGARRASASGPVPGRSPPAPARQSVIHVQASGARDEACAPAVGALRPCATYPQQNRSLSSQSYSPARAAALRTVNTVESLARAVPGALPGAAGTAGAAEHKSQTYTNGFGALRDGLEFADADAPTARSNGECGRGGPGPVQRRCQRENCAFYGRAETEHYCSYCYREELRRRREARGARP
How it was run: as §1

UniProt Q9P2H5 = target: T3, UniProt Q9P2H5
T3 sequence (whole entry): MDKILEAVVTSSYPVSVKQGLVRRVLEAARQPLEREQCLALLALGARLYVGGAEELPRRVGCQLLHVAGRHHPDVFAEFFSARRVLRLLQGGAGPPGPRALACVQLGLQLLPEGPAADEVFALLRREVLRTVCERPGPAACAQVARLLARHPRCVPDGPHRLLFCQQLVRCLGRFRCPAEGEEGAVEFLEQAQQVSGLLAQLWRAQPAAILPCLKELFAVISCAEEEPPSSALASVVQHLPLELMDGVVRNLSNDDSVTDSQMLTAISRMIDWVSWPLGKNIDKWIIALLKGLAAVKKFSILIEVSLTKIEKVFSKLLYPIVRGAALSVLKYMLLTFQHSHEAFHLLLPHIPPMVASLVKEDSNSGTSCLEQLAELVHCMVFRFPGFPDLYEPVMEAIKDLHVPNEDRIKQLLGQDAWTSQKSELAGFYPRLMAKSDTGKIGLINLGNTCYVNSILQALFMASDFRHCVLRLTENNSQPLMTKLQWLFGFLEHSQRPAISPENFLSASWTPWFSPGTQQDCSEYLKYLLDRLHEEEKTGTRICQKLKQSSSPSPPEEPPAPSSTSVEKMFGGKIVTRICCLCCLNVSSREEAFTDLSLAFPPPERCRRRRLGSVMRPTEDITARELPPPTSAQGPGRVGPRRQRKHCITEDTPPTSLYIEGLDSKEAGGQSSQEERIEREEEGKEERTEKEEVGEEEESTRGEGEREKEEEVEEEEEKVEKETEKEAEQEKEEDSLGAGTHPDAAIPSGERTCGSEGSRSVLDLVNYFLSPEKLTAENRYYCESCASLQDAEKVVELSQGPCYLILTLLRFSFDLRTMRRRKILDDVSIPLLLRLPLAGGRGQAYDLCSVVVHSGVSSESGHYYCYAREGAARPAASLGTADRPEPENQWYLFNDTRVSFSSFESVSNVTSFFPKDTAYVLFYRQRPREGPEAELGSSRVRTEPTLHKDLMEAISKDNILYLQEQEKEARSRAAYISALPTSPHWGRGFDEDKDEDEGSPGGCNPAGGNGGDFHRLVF
How it was run: as §1

UniProt Q9UGI0 = target: T4, UniProt Q9UGI0
T4 sequence (whole entry): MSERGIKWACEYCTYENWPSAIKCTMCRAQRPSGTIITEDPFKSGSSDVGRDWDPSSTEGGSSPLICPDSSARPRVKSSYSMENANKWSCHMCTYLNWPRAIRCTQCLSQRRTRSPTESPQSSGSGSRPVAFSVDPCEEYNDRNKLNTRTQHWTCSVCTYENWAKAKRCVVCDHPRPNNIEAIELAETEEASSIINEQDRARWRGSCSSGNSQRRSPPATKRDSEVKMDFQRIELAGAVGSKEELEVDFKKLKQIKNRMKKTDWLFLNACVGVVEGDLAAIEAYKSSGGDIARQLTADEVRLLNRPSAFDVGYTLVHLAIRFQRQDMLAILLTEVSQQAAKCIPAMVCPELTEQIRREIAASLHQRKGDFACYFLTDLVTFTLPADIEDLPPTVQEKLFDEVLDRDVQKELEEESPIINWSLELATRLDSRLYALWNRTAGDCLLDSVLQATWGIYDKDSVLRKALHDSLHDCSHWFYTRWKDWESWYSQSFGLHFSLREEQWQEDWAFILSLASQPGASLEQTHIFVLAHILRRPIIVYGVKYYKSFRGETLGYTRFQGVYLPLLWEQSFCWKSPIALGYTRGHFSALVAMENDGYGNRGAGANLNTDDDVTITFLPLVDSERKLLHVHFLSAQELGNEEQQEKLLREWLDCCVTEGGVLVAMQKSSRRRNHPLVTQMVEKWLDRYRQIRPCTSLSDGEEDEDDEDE
How it was run: as §1

YOD1 = target: T5, YOD1 (UniProt Q5VVQ6)
T5 sequence (whole entry): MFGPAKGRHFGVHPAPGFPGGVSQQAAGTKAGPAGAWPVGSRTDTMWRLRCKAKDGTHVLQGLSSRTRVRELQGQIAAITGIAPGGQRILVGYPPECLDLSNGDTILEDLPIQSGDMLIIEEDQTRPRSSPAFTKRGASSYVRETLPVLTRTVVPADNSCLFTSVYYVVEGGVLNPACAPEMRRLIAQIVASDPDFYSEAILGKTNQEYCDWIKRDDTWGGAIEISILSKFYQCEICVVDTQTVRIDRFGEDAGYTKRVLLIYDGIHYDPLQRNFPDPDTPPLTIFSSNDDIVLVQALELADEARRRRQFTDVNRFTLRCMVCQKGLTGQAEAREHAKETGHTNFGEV
How it was run: as §1

| SMILES | log2 ratio of Biotin-Ahx-Ub-VS probe labelling (UniProt O00507) | log2 ratio of Biotin-Ahx-Ub-VS probe labelling (UniProt P51784) | log2 ratio of Biotin-Ahx-Ub-VS probe labelling (UniProt Q5T2D3) | log2 ratio of Biotin-Ahx-Ub-VS probe labelling (UniProt Q8TE49) | log2 ratio of Biotin-Ahx-Ub-VS probe labelling (UniProt Q9P2H5) | log2 ratio of Biotin-Ahx-Ub-VS probe labelling (UniProt Q9UGI0) | log2 ratio of Biotin-Ahx-Ub-VS probe labelling (YOD1) |
| --- | --- | --- | --- | --- | --- | --- | --- |
| O=C(CCl)NCC(=O)N1CCCC1 | -0.0296 | 0.172 | -0.355 | -0.471 | -0.207 | -0.151 | -0.225 |
| CS(=O)(=O)c1ccc(CNC(=O)CCl)cc1 | -0.143 | -0.0799 | -0.383 | -0.563 | 0.0147 | -0.189 | -0.172 |
| Cc1ccc(CN(CCO)C(=O)CCl)cc1 | -0.468 | -0.204 | -0.439 | -0.837 | -0.351 | -1.16 (active) | -0.163 |
| Cc1ccccc1C1(CNC(=O)CCl)CCOCC1 | 0.332 | 0.00427 | -0.0687 | -0.333 | -0.221 | -0.577 | -0.0207 |
| Cc1ccc(N(C(=O)CCl)C2C=CS(=O)(=O)C2)cc1 (stereo not given) | 0.428 | 0.0438 | 0.136 | -0.0818 | -0.196 | -0.0234 | 0.412 |
| COc1ccc(CN(C)C(=O)CCl)cc1 | -0.339 | 0.00264 | -0.273 | -0.895 | 0.0343 | -0.846 | -0.295 |
| CC(NC(=O)CCl)c1cccc2ccccc12 (stereo not given) | 0.0439 | -0.0702 | -0.196 | -1.06 (active) | -0.463 | -0.905 | 0.0311 |
| Cn1cc(CN(Cc2ccc(Cl)cc2)C(=O)CCl)cn1 | -0.606 | -0.11 | 0.147 | -0.82 | -0.065 | -0.327 | -0.0228 |
| O=C(CCl)NCCc1cccc2ccccc12 | 0.608 | 0.159 | -0.0259 | -0.28 | 0.0801 | 0.238 | 0.263 |
| Cc1cccc(C)c1NC(=O)CCl | -0.138 | -0.081 | -0.377 | -0.358 | -0.0602 | -0.323 | -0.344 |
